# According to PubChem BioAssay AID651860 (Broad Institute, 2012):
# Potency and affinity values are given separately. Active and inactive are the calls of the source.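 Rule for the calls: active = compounds lowering HepG2 cell ATP luminescence with a fitted half-maximal concentration at most twice the top tested dose; inconclusive = flat fit with 30 to 70 percent signal loss, or poor fit; inactive = the rest.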
# Assay: HepG2 cell cytotoxicity, dose response, cytotoxicity control, luminescence plate reader, powder samples, set 2 (AID 651860)
# Details: HepG2 viability, CellTiter-Glo ATP luminescence, 48 h; series mostly up to 26 µM
row,Compound,outcome
1,O=C(O)C1CCCCC1C(=O)NCC1c2ccccc2CCN1C(=O)Cc1ccccc1 (centres undefined),inactive
2,O=C(NC[C@@H]1c2ccccc2CCN1C(=O)[C@@H]1CCCC[C@@H]1C(=O)O)c1ccc(CCl)cc1,inactive
3,O=C(O)[C@H]1CCCC[C@H]1C(=O)N1CCc2ccccc2[C@H]1CNc1nc(Cl)nc2ccccc12,inactive
4,Cc1cc(C)c(S(=O)(=O)Nc2nc(NCCO)nc3ccccc23)c(C)c1,inactive
5,Cc1cc(C)c(S(=O)(=O)Nc2nc(N(C)C)nc3ccccc23)c(C)c1,inactive
6,CC(C)OC(=O)C(C(=O)C(F)(F)F)c1cc(NS(=O)(=O)c2ccccc2)c2ccccc2c1O (centres undefined),inactive
7,O=C(O)c1ccccc1C(=O)NC[C@@H]1c2ccccc2CCN1C(=O)[C@@H]1CCCC[C@@H]1C(=O)O,inactive
8,O=C1c2ccccc2C(=O)N1CC1=NCCc2ccccc21,inactive
9,O=C(O)[C@H]1C2C=CC(C2)[C@H]1C(=O)N1CCc2ccccc2C1CN1C(=O)c2ccccc2C1=O (some centres undefined),inactive
10,CC(C)CNc1nc(NS(=O)(=O)c2ccccc2)c2ccccc2n1,inactive
11,O=C(Cc1ccccc1)NC[C@@H]1c2ccccc2CCN1C(=O)[C@@H]1CCCC[C@@H]1C(=O)O,inactive
12,O=C(O)C1CCCCC1C(=O)N1CCc2ccccc2C1CN1C(=O)[C@H]2CCCC[C@H]2C1=O (some centres undefined),inactive
13,O=C(O)c1ccccc1C(=O)N1CCc2ccccc2C1CN1C(=O)c2ccccc2C1=O (centres undefined),inactive
14,C=CC(=O)NC[C@@H]1c2ccccc2CCN1C(=O)[C@@H]1CCCC[C@@H]1C(=O)O,inactive
15,O=C(NC[C@@H]1c2ccccc2CCN1C(=O)[C@@H]1CCCC[C@@H]1C(=O)O)OCC1c2ccccc2-c2ccccc21,inactive
16,O=C(NC[C@@H]1c2ccccc2CCN1C(=O)[C@@H]1CCCC[C@@H]1C(=O)O)c1ccc(CN2CCOCC2)cc1,inactive
17,COC(=O)[C@H]1CCCC[C@H]1C(=O)N1CCc2ccccc2[C@H]1CN1C(=O)c2ccccc2C1=O,inactive

row,Compound,outcome
1,O=C(O)C1CCCCC1C(=O)N1CCc2ccccc2[C@H]1C(=O)NC12CC3CC(CC(C3)C1)C2 (some centres undefined),inactive
2,Cc1cc(C)c(S(=O)(=O)Nc2ncnc3ccccc23)c(C)c1,inactive
3,O=C(O)Cc1ccccc1C(=O)N1CCc2ccccc2[C@H]1CN1C(=O)c2ccccc2C1=O,inactive
4,NC(=O)c1ccccc1C(=O)NC[C@@H]1c2ccccc2CCN1C(=O)[C@@H]1CCCC[C@@H]1C(=O)O,inactive
5,O=C(O)[C@H]1CCCC[C@H]1C(=O)N1CCc2ccccc2C1CCN1C(=O)c2ccccc2C1=O (some centres undefined),inactive
6,CCOC(=O)Cc1nc(NS(=O)(=O)c2c(C)cc(C)cc2C)c2ccccc2n1,inactive
7,O=C1c2ccccc2C(=O)N1C[C@@H]1c2ccccc2CCN1C(=O)C1CCCCC1,inactive
8,O=C(O)C1CCCCC1C(=O)N1CCc2ccccc2C1CN1C(=O)c2ccccc2S1(=O)=O (centres undefined),inactive
9,Cc1ccc(S(=O)(=O)NC[C@@H]2c3ccccc3CCN2C(=O)[C@@H]2CCCC[C@@H]2C(=O)O)c(C)c1,inactive
10,Cc1ccc(S(=O)(=O)NNc2nc(C(C(=O)OC(C)C)C(=O)C(F)(F)F)nc3ccccc23)cc1 (centres undefined),inactive
11,O=C1c2ccccc2C(=O)N1C[C@H]1NCCc2ccccc21,inactive
12,O=C(O)CCCC(=O)N1CCc2ccccc2C1CN1C(=O)c2ccccc2C1=O (centres undefined),inactive
13,O=C(O)/C=C\C(=O)N1CCc2ccccc2C1CN1C(=O)c2ccccc2C1=O (centres undefined),inactive
14,O=S(=O)(Nc1nc(NCC2CCCCC2)nc2ccccc12)c1ccccc1,inactive
15,O=C(NCCc1ccccc1)c1ccccc1C(=O)NC[C@@H]1c2ccccc2CCN1C(=O)C1CCCCC1C(=O)O (some centres undefined),inactive
16,Cc1ccc(S(=O)(=O)Nc2cc(C(C(=O)OC(C)C)C(=O)C(F)(F)F)c(O)c3ccccc23)c(C)c1 (centres undefined),inactive
17,C[C@H](NC(=O)C1CCCC[C@H]1C(=O)O)c1ccccc1 (mixture of isomers),inactive
